FBW7 activator – activators of human E3 ligase FBW7; AlphaScreen FBW7–phospho-cyclin E peptide binding, activator screen; normalized activity (activation), % at 26.1 µM; 650,000 compounds, 0.13% hits; AID 1259310; in the data active = normalized activity above about 1.9%;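 note: purified mutant Fbw7 with reduced substrate affinity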
Target sequence (Q969H0 whole entry, looked up): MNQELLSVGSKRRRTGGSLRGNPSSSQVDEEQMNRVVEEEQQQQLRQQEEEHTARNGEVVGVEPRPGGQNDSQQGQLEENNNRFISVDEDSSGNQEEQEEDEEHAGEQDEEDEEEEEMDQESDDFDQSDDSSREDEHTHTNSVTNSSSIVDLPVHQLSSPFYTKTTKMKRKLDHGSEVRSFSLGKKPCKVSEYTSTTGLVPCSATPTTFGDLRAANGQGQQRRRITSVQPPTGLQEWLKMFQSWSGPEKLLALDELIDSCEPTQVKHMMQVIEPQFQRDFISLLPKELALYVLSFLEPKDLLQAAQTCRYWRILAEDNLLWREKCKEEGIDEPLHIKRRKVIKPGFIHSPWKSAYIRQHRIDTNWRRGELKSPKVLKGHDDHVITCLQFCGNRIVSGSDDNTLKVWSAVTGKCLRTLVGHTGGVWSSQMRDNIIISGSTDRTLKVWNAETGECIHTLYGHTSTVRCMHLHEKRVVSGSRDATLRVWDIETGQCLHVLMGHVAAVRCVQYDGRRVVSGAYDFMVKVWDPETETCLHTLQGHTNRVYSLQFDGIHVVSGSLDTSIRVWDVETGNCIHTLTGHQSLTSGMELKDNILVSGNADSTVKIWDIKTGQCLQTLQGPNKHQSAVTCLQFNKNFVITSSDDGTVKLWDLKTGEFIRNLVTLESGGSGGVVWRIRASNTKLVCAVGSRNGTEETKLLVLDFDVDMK
MITF primary – blocks human microphthalmia-associated transcription factor | O75030 | AlphaScreen MITF homodimerization, bead proximity signal | inhibition, % at 2.6 µM | 650,000 compounds, 0.91% hits; in the data active = inhibition above about 50%;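 note: 0% = vehicle wells with protein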
TEAD-YAP inh – TEAD-YAP interaction inhibition. HEK-TIYL cells, TEAD-Gal4/YAP UAS-luciferase luminescence. 640,000 compounds, 1.4% hits. inhibition, % at 9.12 µM; in the data active = inhibition above about 32%;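 note: 0% = median of test compound wells and 100% = reference inhibitor wells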
GPR151 activ – human GPR151 activation; PathHunter beta-arrestin GPR151 cells, luminescence; activation, % at 11.2 µM; 650,000 compounds, 1% hits; AID 1508602; in the data active = activation above about 4.9%;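 note: 0% = median of compound wells and 100% = cells with positive control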
* marks the source's active call; other numbers are inactive results. An excerpt weighted towards active compounds, which were near 3.5% of everything screened.

SMILES	FBW7 activator	MITF primary	TEAD-YAP inh	GPR151 activ
Cc1csc2nc(-c3ccc(NS(=O)(=O)c4cccnc4)cc3)cn12	0	-6	36*	-1
CCOC(=O)c1ccccc1C(=O)c1ccc(N)c([N+](=O)[O-])c1	0	-1	-6	0
CNCCOc1ccccc1-c1ccccc1	0	24	0	0
O=C1NC(=O)C(=Cc2cc(Br)c(I)o2)C(=O)N1	-1	59*	2	-1
Cc1ccn2c(CN(C)Cc3csc(C)n3)c(C(=O)N3CCCCCC3)nc2c1	0	-16	-10	1
CC(NC(=O)CCSCCC(=O)NC(C)c1ccccc1)c1ccccc1 (stereo not given)	0	6	-7	-2
Cn1ncc(Cl)c1C(=O)Nc1ccc(Cl)c(Cl)c1	0	-5	-24	0
COc1cc(/C=C/C(=O)C(C)(C)O)cc(OC)c1OC	0	-1	16	1
Cc1ccc(S(=O)(=O)NCC2COC3(CCCCC3)O2)cc1 (stereo not given)	0	9	8	2
O=C(Cn1ncc2c(Cl)cccc21)NCc1ccccc1F	0	6	-13	-1
N#Cc1c(NC(=O)CCc2ccccc2)sc2c1CCCCCC2	0	-12	0	0
CCCOC(=O)C1=C(C)NC(=O)NC1c1ccc(OCCC)cc1 (stereo not given)	0	-14	43*	-1
COc1ccccc1C(=O)Nc1ccc2nc(SCC(=O)NCc3ccccc3)sc2c1	0	1	52*	1
O=Cc1ccc(OCc2cccc(C(=O)O)c2)c(Cl)c1	0	3	88*	-8
COc1cccc(C2Oc3c(OC)cccc3C3CC(c4ccc(C)o4)=NN32)c1 (stereo not given)	0	-1	38*	-1
CC(=O)NC(NC(=S)Nc1ccc(C(C)=O)cc1)C(Cl)(Cl)Cl (stereo not given)	0	-22	-4	-2
Oc1c(C(c2ccc(F)cc2)N2CCCC2)ccc2cccnc12 (stereo not given)	-2	11	80*	-1
c1cc(Nc2nc(NC3CC3)c3ncn(-c4ccsc4)c3n2)ncn1	7.4*	7	-25	0
Cc1ccc(N2C(=O)c3ccc(-c4nc5ccccc5c(=O)o4)cc3C2=O)cc1	1	8	-4	-2
O=C1NC(=Nc2ccc(O)cc2)S/C1=C\c1ccc(F)cc1	0	18	32*	-2
COc1cc(C2C(C#N)=C(N)Oc3c2ccc2ccccc32)cc(Br)c1O (stereo not given)	0	10	64*	-1
O=C(COc1ccc(Cl)cc1)Nc1ccc(I)cc1	0	-8	1	1
Cc1ccc(CN(Cc2ccco2)C(=S)NCC(=O)NCc2ccc3c(c2)OCO3)cc1	0	6	7	1
Cc1[nH][nH]c(=O)c1C(c1ccc(-c2cccc([N+](=O)[O-])c2)o1)c1c(C)[nH][nH]c1=O	0	1	0	0
CCCOc1ccc(/C=N/Nc2nc(C)cc(=O)[nH]2)c(O)c1	-1	34	86*	2
SMILES	FBW7 activator	MITF primary	TEAD-YAP inh	GPR151 activ
O=C(c1ccccc1)N1C(=O)c2ccccc2C1=O	2.5*	26	-4	1
Clc1ccc(CSc2nn3cnnc3s2)cc1	0	16	53*	-1
c1ccc(-c2nc3cnccn3c2NCc2ccc3c(c2)OCO3)cc1	0	-2	-2	1
COc1cccc(OCc2nc3cc(-c4cn[nH]c4C)ccc3c(=O)[nH]2)c1	0	26	56*	-1
O=C(Nc1cccc2ccccc12)NC(c1ccccc1)(c1ccccc1)c1ccccc1	1	14	-9	0
c1ccc(-c2csc3ncnc(NCc4ccco4)c23)cc1	0	16	34*	2
COc1ccc(/C=N/Nc2ncnc3nc[nH]c23)cc1	0	11	58*	-2
Cc1ccc(CN2CCN(C(=O)c3ccccc3)CC2)cc1	0	47	-2	0
O=C1c2ccccc2-c2onc3c(N4CCCCC4)cc(N4CCOCC4)c1c23	-1	62*	8	0
N#Cc1cc2cc3c(cc2nc1NCCCNC(=O)Cc1ccccc1)OCO3	0	10	34*	-1
CCOC(=O)C1CCCN(c2cc(Nc3cccc(OC)c3)c3c4c(onc24)-c2ccccc2C3=O)C1 (stereo not given)	0	64*	-2	0
COc1cccc(Nc2nc(-c3cc(OC)c(OC)c(OC)c3)nc3ccccc23)c1	0	1	37*	0
O=C(N/N=C/c1ccc(O)cc1O)c1ccc(I)cc1	0	29	46*	3
Oc1c(C(c2ccccn2)N2CCCC2)cc(Cl)c2cccnc12 (stereo not given)	0	79*	29	-1
O=C(COc1ccc(Cl)cc1)Nc1cccc(NC(=O)c2ccco2)c1	0	8	47*	-1
COc1ccccc1C(NC(C)=O)c1cc([N+](=O)[O-])c2cccnc2c1O (stereo not given)	-1	85*	-8	0
NNC(=O)c1n[nH]c2c1CCCC2	0	5	8	0
O=[N+]([O-])c1ccc(O)c(/C=N/Nc2ccc(Cl)nn2)c1	0	-11	46*	1
NS(=O)(=O)c1cccc(Nc2nccc(-c3ccccc3)n2)c1	0	4	91*	-1
Fc1cccc(CN2CCCNCC2)c1	0	-9	-3	0
CCOc1cc(/C=N/N=C2\NC(=O)C(CC(=O)O)S2)ccc1OCc1ccc(F)cc1 (stereo not given)	0	13	8	-1
COC(=O)Cc1ccc(NC(=O)c2ccc(C(C)(C)C)cc2)cc1	0	-11	71*	1
O=C(Nc1ccc2c(c1)CN(C(=O)Cn1cncn1)CC2)c1ccccc1Cl	0	4	47*	-1
CCOC(=O)c1ccc(N=Cc2c(O)n(-c3cccc(OC)c3)c(=O)[nH]c2=O)cc1	0	-2	-4	1
Cc1ccc(C)c(Cn2c(NCCNC(=O)C(C)C)nc3c2c(=O)n(C)c(=O)n3C)c1	0	18	9	1
SMILES	FBW7 activator	MITF primary	TEAD-YAP inh	GPR151 activ
O=C(/C=C/c1ccc(Br)o1)Nc1ccccc1Cl	0	-14	-45	2
OCCNc1nc(Nc2nccc3ccccc23)nc2c1ncn2-c1ccsc1	0	0	58*	1
CC1=C/C(=N/S(=O)(=O)c2ccc(C)cc2)C=C(O/N=C(/C)c2ccccc2)C1=O	0	46	-3	2
Cc1ccc(CSc2nc3ccsc3c(=O)n2Cc2ccc(C)cc2)cc1	0	14	5	-1
COCCn1c(C)cc(C(=O)CSc2nnc3ccccn23)c1C	0	-6	55*	-6
COc1cc(/C=C/[N+](=O)[O-])ccc1OCc1cccc(C(=O)O)c1	0	56*	77*	2
Cc1cccc(-n2ncc3c(Nc4cc(C)ccc4C)ncnc32)c1	0	-5	45*	-2
COc1ccc(CN2Cc3cc(C)ccc3OC(C)C2)cc1O (stereo not given)	0	11	55*	-1
C=CCc1cccc(/C=N/NC(=O)c2ccc(OC)cc2)c1O	1	11	50*	0
